# Data from PubChem BioAssay (NCATS).
# The source made the active and inactive calls. A call without a number means that no potency is given here. Calls come from the whole dose curve; as a rule, active = well fitted inhibition curve with a large enough effect; inconclusive = small, poorly fitted or top-dose-only effect; inactive = no such curve, though single readings can be large or run the other way.
# Target: Single-stranded DNA cytosine deaminase (Homo sapiens) (UniProt Q9GZX7)
# Test: Validation qHTS assay for inhibitors of Activation Induced Cytidine Deaminase (AID): AID signal (AID 1347429)
# Conditions: Recombinant AID, FRET ssDNA deamination with UDG, fluorescence; series mostly up to 115 µM
# Outline: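 In this coupled qHTS, AID deaminates a FRET-labelled ssDNA substrate in the presence of UDG over 4 hr at room temperature. Compounds span up to 114 uM final.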
# Potency is the fitted concentration of half-maximal effect.
# Sequence of Single-stranded DNA cytosine deaminase (Homo sapiens) (Q9GZX7 whole entry, looked up): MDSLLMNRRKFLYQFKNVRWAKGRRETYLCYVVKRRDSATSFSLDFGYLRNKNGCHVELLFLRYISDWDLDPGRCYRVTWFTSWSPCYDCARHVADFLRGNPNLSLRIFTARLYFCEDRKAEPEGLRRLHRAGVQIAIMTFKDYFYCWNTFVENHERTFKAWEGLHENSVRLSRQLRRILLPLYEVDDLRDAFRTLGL
row,SMILES,Potency
1,CCCCCCCC/C=C\CCCCCCCC(=O)NCCO,inactive
2,N#C/C(=C\c1ccc(O)c(O)c1)C(=O)c1ccc(O)c(O)c1,inactive
3,CN1CCc2cc(O)c(O)cc2C(c2ccccc2)C1 (configuration not stated),inactive
4,COc1cc2nc(N3CCN(C(=O)OCc4ccccc4)C(C(=O)NC(C)(C)C)C3)nc(N)c2cc1OC (configuration not stated),inactive
5,Clc1ccc(N2CCN(Cc3c[nH]c4ncccc34)CC2)cc1,inactive
6,NC(=O)C(=O)O,inactive
7,O=Nc1ccc2oc(=O)ccc2c1,inactive
8,O=C(O)c1cc(=O)c2c(Cl)cc(Cl)cc2[nH]1,inactive
9,N=C(N)SCCc1ccc(CCSC(=N)N)cc1,inactive
10,CN(C)c1ccc(/C=C2\C(=O)Nc3ccccc32)cc1,inactive
11,COc1ccccc1N1CCN(CCN(C(=O)c2ccc(I)cc2)c2ccccn2)CC1,inactive
12,COc1ccc(NC(=O)/C=C/c2ccc(Cl)cc2)cc1,inactive
13,CO/N=C(\C(=O)N[C@@H]1C(=O)N2C(C(=O)O)=C(COC(C)=O)CS[C@H]12)c1csc(N)n1,inactive
14,COc1ccccc1N1CCN(CCCCNS(=O)(=O)c2cccc3c(N(C)C)cccc23)CC1,inactive
15,O=C(O)CC1CCCc2ccccc2C1O (configuration not stated),inactive
16,Cn1cc(C2=C(c3ccc(Cl)cc3Cl)C(=O)NC2=O)c2ccccc21,inactive
17,C[N+](C)(C)CCOP(=O)(O)OP(=O)([O-])OC[C@H]1O[C@@H](n2ccc(N)nc2=O)[C@H](O)[C@@H]1O,inactive
18,Clc1ccc(N2CCN(Cc3cc4ccccn4n3)CC2)cc1,inactive
19,OCC1O[C@H]([S-])[C@H](O)[C@@H](O)[C@@H]1O.[Au+] (some centres not stated),12.6 µM (active)

row,SMILES,Potency
1,COc1cc(OC)c(/C=C2/C(=O)Nc3ccccc32)c(OC)c1,inactive
2,CCC1C(=O)OCC1Cc1cncn1C (configuration not stated),inactive
3,Oc1cc2c(cc1O)CN(C(=S)NCCc1ccc(Cl)cc1)CCC2,inactive
4,O=C(/C=C/c1ccc(O)c(O)c1)OCCc1ccccc1,inactive
5,NCC1OC(O[C@H]2[C@H](O)[C@@H](OC3C(O)C(N)CC(N)C3OC3OC(CO)C(O)C(O)C3N)O[C@@H]2CO)C(N)C(O)C1O (some centres not stated),inactive
6,CN1CCc2cccc3c2C1Cc1ccc(O)c(O)c1-3 (configuration not stated),inactive
7,N.N.O=C(O)C1(C(=O)O)CCC1.[Pt],inactive
8,NC[C@H]1O[C@@H](n2cnc3c(N)ncnc32)[C@H](O)[C@@H]1O,inactive
9,NC(=S)c1ccc[n+]([C@@H]2O[C@@H](COP(=O)([O-])OP(=O)(O)OC[C@H]3O[C@@H](n4cnc5c(N)ncnc54)[C@H](OP(=O)(O)O)[C@@H]3O)C(O)C2O)c1 (some centres not stated),inactive
10,CN1CC(=O)N/C1=N/C(=O)Nc1cccc(Cl)c1,inactive
11,COc1cccc(OC)c1OCCNCC1COc2ccccc2O1 (configuration not stated),inactive
12,CN(C)C(N)=NCCC[C@H](N)C(=O)O,inactive
13,CCCN(CC1CC1)c1nc(C)nc(Nc2c(Cl)cc(Cl)cc2Cl)c1Cl,inactive
14,CSc1ccccc1N1CCN(CCCCCC(=O)NC2CCCc3ccccc32)CC1 (configuration not stated),inactive
15,Cc1cc(NC(=O)Nc2ccc3c(ccn3C)c2)sn1,inactive
16,Nc1nc(Cl)nc2c1ncn2[C@@H]1O[C@H](CO)[C@@H](O)[C@H]1O,inactive
17,Ic1ccc(N2CCN(Cc3c[nH]c4ncccc34)CC2)cc1,inactive
18,Cc1nc2sccn2c(=O)c1CCN1CCC(=C(c2ccccc2)c2ccc(F)cc2)CC1,inactive
